Binding signal data for seven sequences are collected here from publication PMC4081100, “A DNA-binding-site landscape and regulatory network analysis for NAC transcription factors in Arabidopsis thaliana”.

Common to all, as to assay: universal protein binding microarray (PBM); transcription factors of Arabidopsis thaliana; high values mean tight binding
The target of one assay is T1, GST-ANAC092(1-176) (Arabidopsis thaliana, UniProt Q9FKA0 1-176).
T1 sequence: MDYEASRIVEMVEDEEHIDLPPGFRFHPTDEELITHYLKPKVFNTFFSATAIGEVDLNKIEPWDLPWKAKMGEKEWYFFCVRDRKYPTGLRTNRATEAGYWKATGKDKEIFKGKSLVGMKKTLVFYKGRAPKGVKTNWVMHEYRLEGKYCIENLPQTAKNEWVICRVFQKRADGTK
The conditions noted are these: protein: recombinant; tags: GST; chain copies: 2; dsDNA, one strand shown. Summed up: (§1)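 Binding is expressed as the normalised enrichment score (E-score). Proteins carrying a GST tag, whether NAC-domain, full-length or DNA-binding-domain forms, were induced in cells, and zinc acetate was added for zinc-finger proteins. After purification on glutathione–Sepharose 4B and quantification by A280 or anti-GST western blot, each was applied in duplicate at 200 to 500 nM final to custom all-10-mer Agilent 4 × 180K arrays made double-stranded by primer extension. Gapped and ungapped 8-mers were scored.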

The target of the next assay is GST-NTL6(1-168) (Arabidopsis thaliana, UniProt Q9SCK6 1-168). As to conditions: protein: recombinant; tags: GST; chain copies: 2; dsDNA, one strand shown. A digest of the protocol:
as §1

A further assay addresses T2, GST-ANAC019 NAC domain (Arabidopsis thaliana, UniProt Q9C932 14-162).
T2 sequence: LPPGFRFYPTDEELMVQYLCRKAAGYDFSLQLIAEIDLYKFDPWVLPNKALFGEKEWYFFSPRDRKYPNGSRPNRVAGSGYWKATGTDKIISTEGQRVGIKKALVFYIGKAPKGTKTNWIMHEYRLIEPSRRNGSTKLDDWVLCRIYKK
The conditions noted are these: protein: recombinant; tags: GST; chain copies: 2; dsDNA, one strand shown. A digest of the protocol: as §1

For the next assay, the target named is T3, GST-ANAC055(1-171) (Arabidopsis thaliana, UniProt Q9LDY8 1-171).
T3 sequence: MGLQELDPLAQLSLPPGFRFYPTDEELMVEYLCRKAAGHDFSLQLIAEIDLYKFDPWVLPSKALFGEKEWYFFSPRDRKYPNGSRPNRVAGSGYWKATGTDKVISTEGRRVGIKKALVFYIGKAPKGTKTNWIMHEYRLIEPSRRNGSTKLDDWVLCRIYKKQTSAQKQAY
As to conditions: protein: recombinant; tags: GST; chain copies: 2; dsDNA, one strand shown. Summed up: as §1

Another assay addresses T4, GST-ATAF1 NAC domain (Arabidopsis thaliana, UniProt Q39013 7-158).
T4 sequence: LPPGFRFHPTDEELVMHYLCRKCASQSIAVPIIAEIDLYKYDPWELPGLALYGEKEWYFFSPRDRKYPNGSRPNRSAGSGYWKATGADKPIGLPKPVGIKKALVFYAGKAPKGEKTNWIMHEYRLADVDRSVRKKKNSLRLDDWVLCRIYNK
The conditions noted are these: protein: recombinant; tags: GST; chain copies: 2; dsDNA, one strand shown. A digest of the protocol:
as §1

The target of assay [1] is T5, GST-ANAC092(1-285) full length (Arabidopsis thaliana, UniProt Q9FKA0 1-285).
T5 sequence: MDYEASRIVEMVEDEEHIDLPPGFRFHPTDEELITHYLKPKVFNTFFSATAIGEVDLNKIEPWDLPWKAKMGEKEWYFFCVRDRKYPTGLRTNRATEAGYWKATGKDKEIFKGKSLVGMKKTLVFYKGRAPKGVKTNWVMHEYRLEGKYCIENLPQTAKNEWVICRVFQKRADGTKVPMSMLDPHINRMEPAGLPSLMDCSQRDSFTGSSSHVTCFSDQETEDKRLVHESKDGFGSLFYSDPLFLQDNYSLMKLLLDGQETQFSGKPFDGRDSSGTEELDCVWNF
The conditions noted are these: protein: recombinant; tags: GST; chain copies: 2; dsDNA, one strand shown. Summed up: as §1

A further assay addresses T6, GST-NST2(1-184) (Arabidopsis thaliana, UniProt Q9M274 1-184).
T6 sequence: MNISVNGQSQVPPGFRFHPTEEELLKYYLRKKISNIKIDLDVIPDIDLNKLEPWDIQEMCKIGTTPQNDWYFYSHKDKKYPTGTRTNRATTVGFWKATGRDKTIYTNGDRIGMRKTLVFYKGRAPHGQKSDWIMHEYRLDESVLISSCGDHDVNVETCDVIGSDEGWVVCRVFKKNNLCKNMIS
As to conditions: protein: recombinant; tags: GST; chain copies: 2; dsDNA, one strand shown. A digest of the protocol: as §1

A further assay concerns the target T7, GST-NTL8 NAC domain (Arabidopsis thaliana, UniProt Q9XIN7 14-156).
T7 sequence: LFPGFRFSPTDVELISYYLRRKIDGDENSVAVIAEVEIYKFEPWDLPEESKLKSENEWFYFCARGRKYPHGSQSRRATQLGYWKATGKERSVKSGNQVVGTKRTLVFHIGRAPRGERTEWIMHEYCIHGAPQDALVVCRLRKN
As to conditions: protein: recombinant; tags: GST; chain copies: 2; dsDNA, one strand shown. A digest of the protocol:
as §1

The target in the next assay is T8, GST-SND1(1-203) (Arabidopsis thaliana, UniProt Q9LPI7 1-203).
T8 sequence: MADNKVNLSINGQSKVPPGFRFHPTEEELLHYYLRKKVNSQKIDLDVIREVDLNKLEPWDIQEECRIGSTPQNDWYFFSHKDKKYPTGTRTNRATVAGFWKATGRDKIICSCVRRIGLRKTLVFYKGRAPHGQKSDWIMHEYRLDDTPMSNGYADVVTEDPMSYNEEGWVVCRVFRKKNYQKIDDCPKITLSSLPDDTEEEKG
As to conditions: protein: recombinant; tags: GST; chain copies: 2; dsDNA, one strand shown. A digest of the protocol: as §1

The target of the next assay is T9, GST-VND3 NAC domain (Arabidopsis thaliana, UniProt Q9FH59 12-162).
T9 sequence: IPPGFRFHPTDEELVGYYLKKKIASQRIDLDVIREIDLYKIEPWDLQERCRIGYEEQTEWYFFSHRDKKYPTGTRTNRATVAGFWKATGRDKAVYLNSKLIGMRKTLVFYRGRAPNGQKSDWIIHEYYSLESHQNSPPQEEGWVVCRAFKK
As to conditions: protein: recombinant; tags: GST; chain copies: 2; dsDNA, one strand shown. Summed up: as §1

In a further assay the target is T10, GST-VND7 NAC domain (Arabidopsis thaliana, UniProt Q9C8W9 9-158).
T10 sequence: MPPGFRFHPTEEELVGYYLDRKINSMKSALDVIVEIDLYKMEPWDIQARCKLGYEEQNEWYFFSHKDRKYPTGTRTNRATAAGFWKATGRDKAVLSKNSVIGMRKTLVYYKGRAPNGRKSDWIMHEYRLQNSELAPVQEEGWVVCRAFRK
As to conditions: protein: recombinant; tags: GST; chain copies: 2; dsDNA, one strand shown. Summed up: as §1

A further assay deals with GST-WRKY1(266-371) (Arabidopsis thaliana, UniProt Q9SI37 266-371). As to conditions: protein: recombinant; tags: GST; dsDNA, one strand shown. Summed up:
as §1

A further assay concerns the target T11, GST-NAP(1-166) (Arabidopsis thaliana, UniProt O49255 1-166).
T11 sequence: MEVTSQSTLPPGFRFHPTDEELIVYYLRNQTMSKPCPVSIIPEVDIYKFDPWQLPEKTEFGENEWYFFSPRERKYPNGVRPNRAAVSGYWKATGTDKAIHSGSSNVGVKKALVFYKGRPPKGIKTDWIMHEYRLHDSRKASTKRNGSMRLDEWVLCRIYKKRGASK
As to conditions: protein: recombinant; tags: GST; chain copies: 2; dsDNA, one strand shown. Summed up: as §1

Chain of GST-WRKY1(266-371) (Q9SI37 266-371): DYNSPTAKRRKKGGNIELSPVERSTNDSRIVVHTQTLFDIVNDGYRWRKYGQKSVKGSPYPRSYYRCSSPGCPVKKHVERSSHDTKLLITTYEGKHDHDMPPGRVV
Chain of GST-NTL6(1-168) (Q9SCK6 1-168): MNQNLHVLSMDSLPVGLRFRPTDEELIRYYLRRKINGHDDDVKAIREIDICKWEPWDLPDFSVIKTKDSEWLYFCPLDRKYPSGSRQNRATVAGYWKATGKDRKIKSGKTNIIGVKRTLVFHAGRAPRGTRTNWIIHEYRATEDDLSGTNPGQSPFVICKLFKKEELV

In the case of ATTACTTC, the binding signal worked out at 0.31 E-score in the assay with GST-ANAC092(1-176); 0.415 E-score in the assay with GST-NTL6(1-168); 0.168 E-score with GST-ANAC019 NAC domain; 0.223 E-score in the assay with GST-ANAC055(1-171); 0.176 E-score with GST-ATAF1 NAC domain; 0.34 E-score in assay [1]. For the same sequence, the binding signal with GST-NST2(1-184) was 0.267 E-score; with GST-NTL8 NAC domain it was 0.406 E-score; in the assay with GST-SND1(1-203), 0.347 E-score; in the assay with GST-VND3 NAC domain, 0.208 E-score; in the assay with GST-VND7 NAC domain, 0.14 E-score; with GST-WRKY1(266-371), 0.097 E-score.

With CTTACCCC, the binding signal in the assay with GST-ANAC092(1-176) was determined as 0.192 E-score; in the assay with GST-NTL6(1-168) it was 0.322 E-score; in the assay with GST-ANAC019 NAC domain, 0.132 E-score; with GST-ANAC055(1-171), 0.191 E-score; with GST-ATAF1 NAC domain, 0.0855 E-score; in assay [1] it was 0.179 E-score. Also, the binding signal with GST-NAP(1-166) is 0.096 E-score; with GST-NST2(1-184), 0.175 E-score; in the assay with GST-NTL8 NAC domain, 0.405 E-score; with GST-SND1(1-203) it was 0.198 E-score; in the assay with GST-VND3 NAC domain it was 0.101 E-score; with GST-VND7 NAC domain, 0.149 E-score. Also, in the assay with GST-WRKY1(266-371), the binding signal is 0.0524 E-score.

Turning to ACACGTCA, the binding signal with GST-ANAC092(1-176) amounted to 0.484 E-score; with GST-ANAC019 NAC domain it was 0.436 E-score; with GST-ANAC055(1-171), 0.402 E-score; with GST-ATAF1 NAC domain, 0.382 E-score; in assay [1], 0.487 E-score; with GST-NAP(1-166), 0.431 E-score. Moreover, the binding signal is 0.316 E-score in the assay with GST-NST2(1-184); 0.352 E-score with GST-SND1(1-203); 0.395 E-score in the assay with GST-VND3 NAC domain; 0.447 E-score with GST-VND7 NAC domain; 0.251 E-score with GST-WRKY1(266-371).

In the case of TACGTCAA, the binding signal is 0.363 E-score with GST-ANAC092(1-176); 0.216 E-score with GST-ANAC019 NAC domain; 0.194 E-score with GST-ANAC055(1-171); 0.291 E-score with GST-ATAF1 NAC domain; 0.417 E-score in assay [1]; 0.241 E-score with GST-NAP(1-166). Further, the binding signal with GST-NST2(1-184) amounted to 0.341 E-score; with GST-SND1(1-203), 0.44 E-score; with GST-VND3 NAC domain it was 0.23 E-score; in the assay with GST-VND7 NAC domain, 0.205 E-score; with GST-WRKY1(266-371), 0.402 E-score.

On to GCGTGCAC, for which the binding signal with GST-ANAC092(1-176) was determined as 0.372 E-score; in the assay with GST-ANAC019 NAC domain it was 0.255 E-score; with GST-ANAC055(1-171), 0.158 E-score; with GST-ATAF1 NAC domain it was 0.154 E-score; in [1], 0.415 E-score; in the assay with GST-NAP(1-166), 0.145 E-score. Also, the binding signal with GST-NST2(1-184) was 0.169 E-score; in the assay with GST-SND1(1-203), 0.198 E-score; with GST-VND3 NAC domain it was 0.16 E-score; in the assay with GST-VND7 NAC domain, 0.216 E-score; with GST-WRKY1(266-371), 0.0555 E-score.

For GCACGTCA, the binding signal was determined as 0.449 E-score in the assay with GST-ANAC092(1-176); 0.421 E-score in the assay with GST-ANAC019 NAC domain; 0.341 E-score with GST-ANAC055(1-171); 0.317 E-score with GST-ATAF1 NAC domain; 0.465 E-score in assay [1]; 0.341 E-score with GST-NAP(1-166). Further, the binding signal with GST-NST2(1-184) was determined as 0.229 E-score; with GST-SND1(1-203) it was 0.29 E-score; with GST-VND3 NAC domain, 0.368 E-score; with GST-VND7 NAC domain, 0.38 E-score; with GST-WRKY1(266-371) it was 0.195 E-score.

Consider AAGGAAAG, for which the binding signal with GST-ANAC092(1-176) was 0.261 E-score; with GST-NTL6(1-168), 0.398 E-score; in the assay with GST-ANAC019 NAC domain, 0.104 E-score; in the assay with GST-ANAC055(1-171), 0.181 E-score; with GST-ATAF1 NAC domain, 0.0767 E-score; in assay [1], 0.186 E-score. For the same sequence, the binding signal in the assay with GST-NST2(1-184) was 0.239 E-score; with GST-NTL8 NAC domain, 0.467 E-score; in the assay with GST-SND1(1-203), 0.262 E-score; with GST-VND3 NAC domain, 0.0708 E-score; with GST-VND7 NAC domain, 0.117 E-score; with GST-WRKY1(266-371) it was 0.0652 E-score.
